Reference: PubChem BioAssay AID435006 (Sanford-Burnham Center for Chemical Genomics, 2010)
The whole screen tested about 1,300 compounds, of which about 1,100 (85%) were called active. No stated cut-off is given here; in the data, active means inhibition above about 48%; inactive means the rest. The set was probably picked from earlier hits. These entries were drawn from the full list.

experiment: NALP3 inhibitors retested in yeast, confirmation, luminescence, single concentration (AID 435006); settings: yeast expressing human NALP3, luminescence; at 10 µM; stronger effect = higher value

Structure (SMILES)	inhibition
CCCNc1ncnc2sc(C)c(C)c12	60.5% (active)
CC(=O)[C@@]12O[C@@H]1C[C@H]1[C@@H]3CC[C@H]4C[C@@H](O)CC[C@]4(C)[C@H]3CC[C@@]12C	71.5% (active)
O=C1CSC(=S)N1c1ccc(O)cc1	83.8% (active)
COCCCNC(=O)/C=C/c1ccc(OCc2c(F)cccc2Cl)cc1	27.1% (inactive)
CCSc1nc2sc3c(c2c(=O)n1-c1ccc(C)cc1)CCN(C)C3	69.4% (active)
Fc1ccccc1-c1cc2cc3c(cc2cn1)OCO3	51.1% (active)
O=[N+]([O-])/C=C/c1ccc2c(ccn2Cc2ccccc2)c1	78.7% (active)
O=[N+]([O-])c1c(NCCO)cc(Sc2nc3ccccc3s2)c2nonc12	62.6% (active)
COc1ccccc1C(=O)Nc1ccc(NC(=O)c2ccco2)c(C)c1	60.8% (active)
O=C(CSc1ncnc2c1oc1ccccc12)NC1CCCC1	67.6% (active)
O=C(Nc1ccc2oc(-c3ccccc3F)nc2c1)c1ccco1	82.2% (active)
O=C(CSc1ccc(-c2ccc(-n3cccn3)cc2)nn1)Nc1ccc([N+](=O)[O-])cc1	41% (inactive)
Nc1c(-c2cccc(Cl)c2)cnn1-c1cccc([N+](=O)[O-])c1	61.2% (active)
CC(C)(c1ccccc1)c1ccc(OCCN)cc1	71.8% (active)
Cc1ccnc(Nc2nc3ccccc3s2)n1	73% (active)
O=C(Nc1ccccc1Cl)/C(Cl)=C(\Cl)S(=O)c1ccccc1 (centres undefined)	64.3% (active)
O=C1C=C(c2ccc(Cl)cc2)C(=O)N1Nc1ccccc1	55% (active)
Cn1c(=NC(=O)c2ccco2)sc2cccc(F)c21	60.5% (active)
CCc1noc(C)c1C(=O)Nc1nc2ccc(OC)cc2s1	78.5% (active)
CC1CC2=C(CC1/C=N/NC(N)=S)C(C)(C)CCC2 (centres undefined)	-1.3% (inactive)
O=C(CC(O)(C(F)(F)F)C(F)(F)F)Nc1ccc(Cl)c(Cl)c1	97.9% (active)
COc1cccc(/C=N/Nc2cc(C)nc(-c3ccccc3O)n2)c1O	25.5% (inactive)

Structure (SMILES)	inhibition
CC(C)C(=O)N1CCN(CCN=CC2=C(O)CC(c3ccco3)CC2=O)CC1 (centres undefined)	74.3% (active)
Cc1ccc(CSc2nsc(C)c2C#N)cc1	56.3% (active)
Cc1cccc(NC(=S)NC(=O)c2ccc(Br)o2)c1	63.5% (active)
Cc1c(C(=O)N2CCCc3ccccc32)oc2ccccc12	47.6% (inactive)
Cc1cc(C(=O)COc2ccc(Br)cc2F)c(C)n1C1CC1	54.5% (active)
Cc1ccc(OCc2nc(C#N)c(N3CCCC3)o2)cc1	48.9% (active)
O=C(COc1ccccc1F)Nc1nc(-c2ccccn2)cs1	55.5% (active)
CC1(C)CCSC(/C=C/c2ccccc2)=N1	87.4% (active)
CC(=NCc1ccc2c(c1)OCO2)C1=C(O)c2ccccc2C1=O	67.5% (active)
CN=C1C=C/C(=N/N=c2\ccn(O)cc2C)C=C1C	57.2% (active)
O=C(Nc1ccc(Oc2ccccc2)cc1)c1ccco1	44.5% (inactive)
Cc1ccc(OCc2nc3ccccc3n2C)cc1	78.3% (active)
COc1ccc(OCc2nnc3n2N=C(c2ccccc2)C(CC(=O)O)S3)cc1 (centres undefined)	16.8% (inactive)
Cn1c(=O)c(C(=O)Nc2ncccn2)c(O)c2ccccc21	60.5% (active)
CCOC(=O)c1c(C)[nH]c(C(=O)COc2ccc3c(c2)OCO3)c1C	47% (inactive)
C[C@@H]1C[C@@H]2O[C@H]2/C=C\C=C\C(=O)Cc2c(Cl)c(O)cc(O)c2C(=O)O1	72.4% (active)
O=[N+]([O-])c1cccc(/C=N/Nc2ncc(Br)cn2)c1	72.2% (active)
CCCCCCC12CCC(C(=O)O)(CC1)CC2	66.8% (active)
Cc1cc(C)c(/C=C2\C(=O)Nc3ccccc32)[nH]1	51.8% (active)
Cc1ccc(O)c(NC(=O)c2cc(-c3ccco3)on2)c1	76% (active)
Oc1ccc(Br)cc1/C=N/Nc1ccccn1	66.3% (active)
CCc1cc(C(=O)Nc2nnc(C3CC3)s2)sc1C	60.8% (active)

Structure (SMILES)	inhibition
O=C(CCCN1C(=O)/C(=C\c2ccco2)SC1=S)Nc1cccc2ccccc12	52.9% (active)
O=C(Nc1ccccc1)c1cc2ccccc2[nH]1	73.6% (active)
O=C(NCc1ccc2c(c1)OCO2)c1c(O)nc2sccn2c1=O	75.2% (active)
CC(C)C(=O)Nc1ccc2c(c1)oc1ccccc12	2.95% (inactive)
COc1cc(N2C(=O)CSC2=S)cc(OC)c1OC	58.7% (active)
CC(C)n1c(COc2ccccc2)nc2ccccc21	70% (active)
Cc1ccc(-c2nn(C(C)(C)C)c3ncnc(N)c23)cc1	86.7% (active)
CCN(CC)c1ccc(/C=N/Nc2nc(C)cc(C)n2)c(O)c1	40.4% (inactive)
CCCc1nc2c(c(=O)c3ccccc3n2C)c(=O)n1C1CCCCCC1	30.2% (inactive)
CC(C)Sc1ncnc2c1cnn2-c1ccccc1	48.7% (active)
CN(C)c1ccnc2sc(C(=O)c3ccccc3)c(N)c12	68% (active)
COc1ccccc1OCc1nc2ccccc2s1	47.1% (active)
Cc1csc(NC(=S)Nc2cccc(Cl)c2)n1	-12% (inactive)
CCCN(CC1CC1)C(=S)NC(=O)c1ccccc1Br	47.1% (active)
N#Cc1nc(COc2ccc(Cl)cc2)oc1N1CCCC1	30.3% (inactive)
Oc1c(Cl)cc(Cl)c(Cl)c1Cc1c(O)c(Cl)cc(Cl)c1Cl	99% (active)
O=C(Oc1c(-c2ccco2)oc2ccccc2c1=O)c1cccnc1	78.3% (active)
N#Cc1nc(Cc2ccccc2)oc1NCCc1ccccc1	48.6% (active)
Cc1cc(C)nc(NC(=O)Nc2ccccc2C(F)(F)F)n1	68.8% (active)
Cc1ccc2cccc(S(=O)(=O)N3CCN(c4ccccc4F)CC3)c2n1	65.9% (active)
